TDP1 cell CPT: growth inhibition of DT40 Tdp1-/-;hTDP1 cells with camptothecin (screen for TDP1 inhibitors); chicken DT40 Tdp1-/-;hTDP1 cells + 20 nM CPT, ATP luminescence, 48 h; Potency, µM (top dose mostly 46.2 µM), most hits filed as inhibitors; 12% of 420,000 active; AID 686979; further: nearly all actives have a fitted effect of over 55% in size
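Chicken DT40 Tdp1-/- cells complemented with human TDP1, 400 cells/well, exposed to compounds plus 20 nM camptothecin for at least 48 h at 37 C; viability read as ATP content by CellTiter-Glo luminescence.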
TDP1 cell noCPT: qHTS for Inhibitors of human tyrosyl-DNA phosphodiesterase 1 (TDP1): qHTS in cells in absence of CPT; AID 686978, 2013; Potency, µM (titrated, usually from 46.2 µM), most hits filed as inhibitors; DT40 Tdp1-/- hTDP1 cells, no CPT, ATP luminescence, 48 h; 15% of 420,000 active; further: nearly all actives have a fitted effect of over 55% in size
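Growth kinetics read by CellTiter-Glo luminescence after ≥48 hr at 37 °C. Cells: DT40 Tdp1-/- stably carrying human TDP1, 400 per well, compound exposure in the absence of CPT (DMSO vehicle).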
DRD3 antagonist: blocks the human D3 dopamine receptor | P35462 | D3R cells, DiscoveRx beta-arrestin luminescence, antagonist mode; hits give low values | max response, negative = inhibition, % | 2.5% of 360,000 active | AID 652054; in the data active means max response below about -50%; inconclusive means no clear call, values can overlap the other calls
Target sequence (P35462 whole entry, looked up): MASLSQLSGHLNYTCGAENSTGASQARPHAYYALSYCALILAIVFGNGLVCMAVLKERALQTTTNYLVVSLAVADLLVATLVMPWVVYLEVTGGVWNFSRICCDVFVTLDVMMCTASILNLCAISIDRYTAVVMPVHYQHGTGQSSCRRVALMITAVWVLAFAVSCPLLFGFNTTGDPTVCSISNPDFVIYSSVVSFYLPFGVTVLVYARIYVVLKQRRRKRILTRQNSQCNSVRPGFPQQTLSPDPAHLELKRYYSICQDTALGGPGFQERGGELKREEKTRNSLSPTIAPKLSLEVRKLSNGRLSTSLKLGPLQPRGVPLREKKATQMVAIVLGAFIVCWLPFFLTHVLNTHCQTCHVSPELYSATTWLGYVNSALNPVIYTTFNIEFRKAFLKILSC
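Cells plated overnight at 1500 cells/well, then exposed to library compounds with dopamine controls for 90 minutes at 37 degrees C. DiscoveRx reagent added for 30–60 minutes at room temperature; luminescence read, quantitative HTS format.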
DRD3 agonist: activates the human D3 dopamine receptor. max activation, %. P35462. D3R DiscoveRx beta-arrestin cells, luminescence, 90 min. 0.58% of 410,000 active; in the data active means max activation above about 30%
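Agonist-mode cell screen: cells plated at 1500/well and incubated overnight at 37 °C, then exposed to library compounds for 90 min at 37 °C. Detection reagent was added for 30–60 min at room temperature, and luminescence was read.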
ClpP mod: qHTS Assay for Activators of ClpP. ATP-dependent Clp protease proteolytic subunit (Bacillus subtilis (strain 168)), P80244. purified B. subtilis ClpP, FRET peptide cleavage, 20 min. Potency, µM (highest dose often 57.5 µM). 1.9% of 340,000 active. AID 651965, 2013; active means well fitted falling curve with a large enough effect; inconclusive means small, poorly fitted or top-dose-only effect; inactive means no such curve, though single readings can be large or run the other way; further: the source files actives as falling curves though it sought activators and does not explain the sign; nearly all actives have a fitted effect of over 65% in size
Target sequence (P80244 whole entry, looked up): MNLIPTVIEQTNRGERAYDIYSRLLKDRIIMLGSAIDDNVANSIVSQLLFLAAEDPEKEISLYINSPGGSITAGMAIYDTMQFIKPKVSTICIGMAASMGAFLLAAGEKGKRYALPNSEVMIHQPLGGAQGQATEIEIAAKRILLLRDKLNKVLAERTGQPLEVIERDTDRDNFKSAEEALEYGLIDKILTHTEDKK
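FRET quenching reversal measured ClpP activation: 10 microg/mL B. subtilis ClpP at pH 8 with the FRET-FV decapeptide, read at 430 nm after 320 nm excitation. The 20-min minus 0-min signal was scaled between DMSO/no-enzyme wells and ADEP (5.8 microM final).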
IL1B secr inh: inflammasome signaling inhibition, IL-1 beta readout | activity change, % at 57.5 µM | THP-1 LPS/ATP IL-1B secretion, AlphaLISA, 16 h; hits give low values | 4.7% of 360,000 active; in the data active means activity change below about -50%; inconclusive means mostly about -30% to -49%
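THP-1 cells pretreated 1 hr with compounds (up to 57.5 uM final), then stimulated with LPS (250 ng/mL final) plus ATP (1.25 mM final); secreted IL-1B measured by AlphaLISA after 16 hr, decreased signal indicating inhibition.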
Numbers stand for hits; [ ] = dose if it differs, or a comment. A selection: hits, their analogues and other compounds. The true share with any hit is near 21%. Unless noted, the call rests on the fitted dose curve; in most records, active means well fitted inhibition curve with a large enough effect; inconclusive means small, poorly fitted or top-dose-only effect; inactive means flat fitted curve, though single readings scatter.

Results for O=C(CCCN1C(=O)/C(=C/c2ccccc2)SC1=S)N1CCOCC1 ?
TDP1 cell CPT: inconclusive; TDP1 cell noCPT: inconclusive; DRD3 antagonist: inactive; DRD3 agonist: inactive; IL1B secr inh: -95.7

Results for CN(C)c1ccc(CNc2ccc3c(c2)ncn3C)cc1 ?
TDP1 cell CPT: 15µM; TDP1 cell noCPT: 23µM; DRD3 antagonist: inactive; DRD3 agonist: inactive; ClpP mod: inactive; IL1B secr inh: -59

How did CCCOc1ccc(C(=O)NNC(=S)NC(C)=O)cc1 do in these assays?
TDP1 cell CPT: 2.6µM; TDP1 cell noCPT: 3.3µM; DRD3 antagonist: inactive; DRD3 agonist: inactive; ClpP mod: inactive; IL1B secr inh: inactive

How did O=C(O)C(SC(C(=O)O)c1ccccc1)c1ccccc1 (configuration not stated) do in these assays?
TDP1 cell CPT: inconclusive; TDP1 cell noCPT: inconclusive; DRD3 antagonist: inactive; DRD3 agonist: inactive; ClpP mod: 28µM; IL1B secr inh: inactive

How did CC1CC2(C)Oc3ccccc3CC2C(C)C1CNCCCN(C)C (configuration not stated) do in these assays?
TDP1 cell CPT: 4.11µM; TDP1 cell noCPT: 1.16µM; DRD3 antagonist: inconclusive; DRD3 agonist: inactive; IL1B secr inh: inconclusive

What do the screens show for `CCOC(=O)c1ccc(NC(=O)C2C3CCCCC32)cc1` (configuration not stated)?
TDP1 cell CPT: inactive; TDP1 cell noCPT: inconclusive; DRD3 antagonist: inactive; DRD3 agonist: inactive; ClpP mod: inactive; IL1B secr inh: -64

What do the screens show for `Cc1ccc(C(=O)NC2CCCCNC2=O)cc1` (configuration not stated)?
TDP1 cell CPT: inactive; TDP1 cell noCPT: inactive; DRD3 antagonist: inactive; DRD3 agonist: inactive; ClpP mod: inactive; IL1B secr inh: inconclusive

How did O=S(=O)(c1ccccc1)c1cnc(-c2ccccc2)nc1N1CCCCC1 do in these assays?
TDP1 cell CPT: inconclusive; TDP1 cell noCPT: inconclusive; DRD3 antagonist: inactive; DRD3 agonist: inactive; ClpP mod: inactive; IL1B secr inh: inactive

How did CCCOc1ccc(N/C=C/C(=O)c2cc(OC)c(OC)c(OC)c2)cc1 do in these assays?
TDP1 cell CPT: inconclusive; TDP1 cell noCPT: 23µM; DRD3 antagonist: inactive; DRD3 agonist: inactive; ClpP mod: inactive; IL1B secr inh: inactive

How did CCc1cc(C(=O)N2CCCC(C(=O)c3ccc(OC)c(F)c3)C2)n(C)n1 (configuration not stated) do in these assays?
TDP1 cell CPT: inconclusive; TDP1 cell noCPT: inconclusive; DRD3 antagonist: inactive; DRD3 agonist: inactive; ClpP mod: inactive; IL1B secr inh: inactive

What do the screens show for `O=C(O)CSc1nc2sc3c(c2c(=O)n1-c1ccccc1)CCC3`?
TDP1 cell CPT: inactive; TDP1 cell noCPT: inactive; DRD3 antagonist: inactive; DRD3 agonist: inactive; IL1B secr inh: inactive

How did CCOC(=O)N1CCN(CCCc2ccccc2)CC1 do in these assays?
TDP1 cell CPT: inactive; TDP1 cell noCPT: inactive; DRD3 antagonist: inactive; DRD3 agonist: inactive; ClpP mod: inactive; IL1B secr inh: inactive

What do the screens show for `Cc1cn2c(=O)c(S(=O)(=O)NCCc3ccc(Cl)cc3)c(C)nc2s1`?
TDP1 cell CPT: inactive; TDP1 cell noCPT: inactive; DRD3 agonist: inactive; ClpP mod: inconclusive

How did Cc1ccc(S(=O)(=O)NCC(c2ccco2)N2CCc3ccccc32)cc1 (configuration not stated) do in these assays?
TDP1 cell CPT: inconclusive; TDP1 cell noCPT: inconclusive; DRD3 antagonist: inactive; DRD3 agonist: inactive; IL1B secr inh: inconclusive

Results for COCCn1c(SCC(=O)NCc2ccccc2)nc2ccccc21 ?
TDP1 cell CPT: inactive; TDP1 cell noCPT: inactive; DRD3 antagonist: inactive; DRD3 agonist: inactive; IL1B secr inh: inactive

How did Cc1ccc(C(=O)N2CCCCC2CCN2CCCCC2)cc1 (configuration not stated) do in these assays?
TDP1 cell CPT: inactive; TDP1 cell noCPT: inactive; DRD3 agonist: inactive; ClpP mod: inactive

What do the screens show for `Cc1ccc(S(C)(=O)=O)cc1C(=O)OCC(=O)N(Cc1ccccc1)Cc1ccccc1`?
TDP1 cell CPT: 21µM; TDP1 cell noCPT: 16µM; DRD3 antagonist: inactive; DRD3 agonist: inactive; ClpP mod: inactive; IL1B secr inh: inactive

Results for CC(=O)NCCC1CCN(C(=O)C2CCC(=O)N(C3CCCC3)C2)CC1 (configuration not stated) ?
TDP1 cell CPT: inactive; TDP1 cell noCPT: inactive; DRD3 antagonist: inactive; DRD3 agonist: inactive; ClpP mod: inactive; IL1B secr inh: inactive

How did Cc1noc(C)c1-c1nc(CS(=O)(=O)c2ccccc2)no1 do in these assays?
TDP1 cell CPT: inactive; TDP1 cell noCPT: inactive; DRD3 antagonist: inactive; DRD3 agonist: inactive; IL1B secr inh: inactive

Results for CCCCCc1cc(=O)oc2c(C(CCN(CC)CC)c3ccc(OC)cc3)c(OC)cc(OC)c12 (configuration not stated) ?
TDP1 cell CPT: 15µM; TDP1 cell noCPT: inconclusive; DRD3 antagonist: inactive; DRD3 agonist: inactive; ClpP mod: inactive; IL1B secr inh: inconclusive

How did COc1cccc(-c2nc(S(=O)(=O)c3ccccc3)c(N3CCCCC3)o2)c1 do in these assays?
TDP1 cell CPT: inconclusive; TDP1 cell noCPT: 16µM; DRD3 agonist: inactive; ClpP mod: inactive

Results for COc1ccc(NC(=O)c2cc(S(=O)(=O)N3CCCCC3)ccc2C)cc1S(=O)(=O)N1CCOCC1 ?
TDP1 cell CPT: inactive; TDP1 cell noCPT: inactive; DRD3 antagonist: -52; DRD3 agonist: inactive; ClpP mod: inactive; IL1B secr inh: inactive

Results for COc1cc(C(=O)NC(C)C2CC3CCC2C3)cc(OC)c1OC (configuration not stated) ?
TDP1 cell CPT: inconclusive; TDP1 cell noCPT: inconclusive; DRD3 antagonist: inactive; DRD3 agonist: inactive; ClpP mod: inactive; IL1B secr inh: inactive

What do the screens show for `COc1cc(SC)ccc1C(=O)NCCOc1ccc(F)cc1`?
TDP1 cell CPT: inconclusive; TDP1 cell noCPT: 16µM; DRD3 antagonist: inactive; DRD3 agonist: inactive; ClpP mod: inactive; IL1B secr inh: inactive

What do the screens show for `COc1ccc(CN2C(=O)C(NC(=O)c3ccccc3C)(C(F)(F)F)N=C2c2ccccc2)cc1` (configuration not stated)?
TDP1 cell CPT: 21µM; TDP1 cell noCPT: 15µM; DRD3 agonist: inactive; ClpP mod: inactive

What do the screens show for `CCC(=O)c1ccc(OCC(O)CN2CCN(c3ccc(F)cc3)CC2)cc1` (configuration not stated)?
TDP1 cell CPT: inactive; TDP1 cell noCPT: inactive; DRD3 antagonist: inactive; DRD3 agonist: inactive; ClpP mod: inactive; IL1B secr inh: inactive
